Neddyl block – inhibitors of human cullin neddylation. P61081+Q13564. TR-FRET cullin neddylation, biochemical. calls only at 25 µM. 0.58% of 360,000 active. AID 651699; in the data active = inhibition above about 36%
PfGluPho inh – PfG6PD (Plasmodium falciparum) enzyme inhibition; PfGluPho enzyme, NADPH resazurin-diaphorase fluorescence; AID 504690; 0.78% of 350,000 active; inhibition, % at 20 µM;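 active = inhibition reaching at least a set limit at 20 µM in the primary screen, cut at about 59% in these data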;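 note: 0% = DMSO wells with substrate and 100% = DMSO wells lacking glucose-6-phosphate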
KLK7 zymogen act – activators of human kallikrein-7 zymogen | activation, % at 7 µM | 0.9% of 370,000 active | purified proKLK7, EDANS-DABCYL substrate fluorescence; 100% is mature enzyme control, 0% vehicle | P49862;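 active = activation above the mean of all tested compounds plus 3 SD, computed per campaign excluding outliers beyond control limits, cut at about 13% in these data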
Target sequence (P49862 whole entry, looked up): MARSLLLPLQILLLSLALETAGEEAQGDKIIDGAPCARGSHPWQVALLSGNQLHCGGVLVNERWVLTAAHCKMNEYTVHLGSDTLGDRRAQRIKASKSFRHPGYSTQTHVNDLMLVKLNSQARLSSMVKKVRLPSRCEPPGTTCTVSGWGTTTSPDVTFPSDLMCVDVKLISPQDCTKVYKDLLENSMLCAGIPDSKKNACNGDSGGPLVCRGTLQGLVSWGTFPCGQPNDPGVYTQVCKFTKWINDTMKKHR
FAS TE block – blocks the thioesterase domain of human fatty acid synthase | recombinant FAS-TE, OMFH fluorogenic substrate, fluorescence endpoint | 0.67% of 360,000 active | P49327 | inhibition, % at 15 µM;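 active = compounds whose normalised, plate-corrected inhibition of enzyme fluorescence in the single-dose primary screen is 50% or more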;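 note: 0% = DMSO with enzyme and 100% = substrate without enzyme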
proKLK7 act conf – proKLK7 activation, confirmation | shares compounds with KLK7 zymogen act | purified proKLK7, EDANS-DABCYL substrate fluorescence; scaled: vehicle 0, mature enzyme 100 | activation, % at 7 µM | 68% of 3,200 active | AID 686949;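 active = activation, as change over the incubation, above the mean of all tested compounds plus 3 SD, cut at about 13% in these data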
EDANS interfere – counter-screen for kallikrein-7 activators: EDANS-DABCYL optical interference | shares compounds with KLK7 zymogen act | EDANS-DABCYL substrate fluorescence interference, no enzyme, 4 h; solvent 0%, active enzyme control 100% | activation, % at 7 µM | 80% of 3,200 active;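 active = activation above the all-compound mean plus 3 SD, ignoring values outside control-based bounds, cut at about 4.8% in these data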;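 note: value is the 4 h activation minus the activation read at time zero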
K7 EDANS ctr – counter-screen for kallikrein-7 activators: EDANS-DABCYL interference, dose response | EC50, µM | EDANS-DABCYL peptide fluorescence interference, no enzyme | AID 720493 | 20% of 250 active | shares compounds with KLK7 zymogen act;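 active = compounds that raise the fluorescence signal in this interference counterscreen, with EC50 at or below 10 µM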;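 note: intact quenched peptide substrate alone read at 355 nm excitation and 520 nm emission; signal is fluorescence gain from T0 to T4 after four hours at room temperature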
* hit, by the source's call; i = inactive; nt = not tested or not shown. Most compounds without a hit are left out; they make up all but 2.7% or so of the library.

SMILES | Neddyl block | PfGluPho inh | KLK7 zymogen act | FAS TE block | proKLK7 act conf | EDANS interfere | others
COc1ccc(OC)c(/C=C/C(=O)N2C(=O)c3cccc(N)c3C2=O)c1 | nt | 12 | 44* | -5 | 654* | 689*
C#CCN1C(=O)[C@@](O)(c2cccn2C)c2cc(F)ccc21 | nt | nt | 0 | nt | nt | nt
CCNC(=S)NNC(=O)c1cccn(Cc2ccc(Cl)cc2)c1=O | i | -4 | 22* | -14 | 33* | 39*
O=C(O)c1cccc(C(=O)c2cccc(C(=O)O)c2)c1 | i | -1 | 0 | -9 | nt | nt
OCC[C@@H]1C[C@H](O)[C@@H](O)[C@@]2(OCCc3cc(C(F)(F)F)ccc32)O1 | nt | nt | 0 | nt | nt | nt
COc1ccc(-c2cc(C(F)F)n3ncc(C(=O)N4CCN(C)CC4)c3n2)cc1 | nt | -10 | 15* | 0 | -4 | -13
CCN(CC)C(=O)COC(=O)c1cc(-c2ccco2)nc2ccccc12 | i | 31 | 74* | -4 | 20* | 17* | K7 EDANS ctr=i
COc1ccc(-n2nc(N)c(C(N)=O)n2)cc1 | nt | -2 | 26* | -3 | 23* | 21*
c1ccc(COc2ncnc3c2ncn3CCCN2CCN(c3ncccn3)CC2)cc1 | i | 9 | 0 | -8 | nt | nt
CCCCN1C(=O)C(CC(=O)NCCN2CCOCC2)CC(C(=O)N2CCCCCC2)=C1C (stereo unspecified) | i | nt | 0 | -4 | nt | nt
Cc1cc(C)n2cc(CSc3ncn[nH]3)nc2n1 | nt | -8 | 28* | -7 | 8 | 6.8*
N#CCSc1ccc(S(=O)(=O)N2CCOCC2)cn1 | i | 8 | 1 | -7 | nt | nt
CCOc1ccccc1-c1cncc(NC)n1 | nt | nt | 25* | -4 | 18* | 16*
CSc1ccc(/C=C/C(=O)OCC(=O)NC2CC2)cc1 | nt | 2 | 21* | -5 | 23* | 25*
COc1cc2ccc(=O)oc2c(O[C@@H]2O[C@H](CO)[C@@H](O)[C@H](O)[C@H]2O)c1O | nt | 22 | 68* | -10 | 69* | 67*
CN1CCN(C(=O)c2cc3c(ccc4ccccc43)oc2=O)CC1 | nt | 15 | 56* | -4 | 22* | 21*
CC(=O)c1ccc(Nc2nc(N3CCOCC3)nc(N3CCOCC3)n2)cc1 | i | 4 | 0 | -1 | nt | nt
Cn1c(C(=O)NCCN2CCOCC2)cc2c(=O)n3ccccc3nc21 | nt | -18 | 60* | -5 | 67* | 74*
COCCOC(=O)c1c(N)n(CCCN2CCOCC2)c2nc3ccccc3nc12 | nt | 7 | 46* | -2 | 75* | 79*
CSc1nnc(-c2cccn(Cc3ccccc3)c2=O)o1 | nt | -8 | 13* | -4 | 26* | 38*
Cc1ccc(/C=C/c2nc3sc(C(=O)O)c(C)c3c(=O)[nH]2)cc1[N+](=O)[O-] | i | 29 | -1 | 7 | nt | nt
Cc1ccccc1Cn1cc(CN2[C@H](CC(C)C)COc3cc(Br)ccc3S2(=O)=O)nn1 | nt | nt | 0 | nt | nt | nt
CN1c2ccc(Cl)cc2C(=O)NC1C1CC=CCC1 (stereo unspecified) | i | 4 | 14* | 1 | -5 | -9
CC(C)(C)c1ccc(NC(=O)COC(=O)c2ccc3ncsc3c2)cc1 | i | -1 | -1 | 0 | nt | nt
Cc1ccc(S(=O)(=O)c2nnn3c2nc(Nc2cccc(C)c2)c2ccccc23)cc1 | i | -23 | -1 | 2 | nt | nt
SMILES | Neddyl block | PfGluPho inh | KLK7 zymogen act | FAS TE block | proKLK7 act conf | EDANS interfere | others
COc1ccc(C(=O)N2CCN(Cc3ccccn3)CC2)cc1 | i | -7 | -1 | -10 | nt | nt
COc1ccc(-c2coc3c(C(=O)Nc4cccc(NS(C)(=O)=O)c4)cccc23)c(C)c1 | i | nt | 0 | 17 | nt | nt
CN(C)CCNS(=O)(=O)c1ccc2c3c(cccc13)C(=O)N2 | nt | 4 | 155* | -5 | 68* | 57* | K7 EDANS ctr=2.1*
Cc1ccc(-c2cc(C(=O)O)c3ccccc3n2)s1 | nt | -7 | 54* | -5 | 63* | 71*
Nc1cccc2c1C(=O)N(CCOc1ccccc1F)C2=O | nt | 7 | 47* | -1 | 72* | 78*
Cc1ccc(C2C3=C(CC(C)(C)CC3=O)N(CCN3CCOCC3)C3=C2C(=O)CC(C)(C)C3)cc1 | nt | 14 | 17* | -15 | 8 | 10*
CCOC(=O)N1Cc2cc3ccccc3nc2C1 | i | 3 | 0 | -4 | nt | nt
C=CCc1c(O)c(CC)cc2c(C)cc(=O)oc12 | nt | 25 | 90* | -6 | 61* | 66*
CCCCC(CC)Cn1c(N)c(C#N)c2nc3ccccc3nc21 (stereo unspecified) | nt | 12 | -4 | -21 | nt | nt
CCOc1ccc(C2C3=C(CCCC3=O)Nc3nc(C(F)(F)F)nn32)cc1OC (stereo unspecified) | i | 1 | 44* | -6 | 52* | 58*
Cc1cc(C)c2c(N)c(C(=O)Nc3ncc(C)s3)sc2n1 | nt | 46 | 33* | -6 | -27 | -48
CN(C)C(=O)c1cccc(-c2cnc3c(NC=O)cc(-c4ccccc4Cl)cn23)c1 | i | nt | 2 | 4 | nt | nt
Cc1cccc(NC(=O)c2cc(-c3cc(C)ccc3O)n[nH]2)c1 | i | -10 | -1 | -8 | nt | nt
O=c1c2c(n3nnnc3n1Cc1ccc(Cl)cc1)-c1ccccc1CC21CCCC1 | nt | nt | -1 | nt | nt | nt
CCN1CCN(c2cc(C)c3cc(NC(=O)c4ccc(C)c(C)c4)ccc3n2)CC1 | i | -5 | 29* | 2 | 30* | 24* | K7 EDANS ctr=i
COc1cc(C(=O)Oc2ccccc2/C=N/NC(=O)c2ccc(C)c(Cl)c2)cc(OC)c1OC | i | -8 | 1 | -5 | nt | nt
COC(=O)c1cc(-c2ccc(F)cc2OCc2ccccc2)c(=O)n2c1CCC2 | nt | nt | 0 | nt | nt | nt
CCc1nc2ccc(C(=O)N3CCNC(=O)C3)cn2c1N(C)CCC(C)C | i | nt | 0 | -1 | nt | nt
O=C(Nc1ccc2c(c1)[nH]c(=O)c1ccccc12)C(F)(F)F | i | 33 | 211* | -18 | 163* | 153*
O=c1oc2ccccc2cc1-c1nc2ccccc2o1 | i | -5 | 89* | 0 | 74* | 86*
